Measurements from the supplement of paper PMC10646978.
± gives the standard deviation.

Experiments:
Settings in all cases: modulator concentration 10 µM
[1] = tested on: RAW-Dual (murine macrophage reporter line); assay: NF-kB reporter (SEAP) activity fold change vs agonist alone; higher = enhanced NF-kB activity
Outline: (§1)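 Overnight stimulation with a PRR agonist followed pre-incubation for 1 hour at 37 °C with compound at 10 μM final. This was done in RAW-Dual murine macrophage reporter cells seeded at 50 000 per well in 384-well plates. NF-κB (SEAP, QUANTI-Blue absorbance at 620 nm) and IRF (Lucia luciferase, QUANTI-Luc luminescence) were read from the supernatant. Each reporter's fold change relative to the mean agonist-only control on the same plate was averaged over replicate plates.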

[2] = tested on: RAW-Dual (murine macrophage reporter line); assay: IRF reporter (Lucia luciferase) activity fold change vs agonist alone; higher = enhanced IRF activity
Outline: as §1

[3] = tested on: RAW-Dual (murine macrophage reporter line); assay: viability score (confluency relative to resting cells, overnight) (fraction); higher = more viable, active = viable (0.7 or more)
Outline: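 A compound met the cutoff when both of two confluency masks exceeded 70% of resting cells. Those masks were made with IncuCyte software from IncuCyte images of RAW-Dual macrophages treated overnight at 10 μM final. This is the basis of the viability score, which is confluency relative to resting cells.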

[4] = agonist: CpG ODN 1826 0.5 ug/mL

Structure (SMILES) | NF-kB reporter [1, 4] | NF-kB reporter ([1]; agonist: LPS 0.1 ug/mL) | NF-kB reporter ([1]; agonist: MPLA […]) | IRF reporter ([2]; agonist: 3'3'-cGAMP 10 ug/mL) | IRF reporter ([2]; agonist: LPS 0.1 ug/mL) | IRF reporter ([2]; agonist: MPLA […]) | viability score [3]
COc1ccc(C2=NN(C(=O)c3ccc(Br)cc3)C(c3nc4ccccc4[nH]3)C2)cc1 (stereo not drawn) | 0.994 ± 0.087 | 1.1 ± 0.12 | 0.867 ± 0.07 | 0.92 ± 0.049 | 1.16 ± 0.092 | 1.1 ± 0.34 | 0.986 (active)
NC(=O)[C@@H](CCC(F)(F)F)N(Cc1ccc(-c2ncon2)cc1F)S(=O)(=O)c1ccc(Cl)cc1 | 0.744 ± 0.062 | 1.04 ± 0.049 | 1.31 ± 0.16 | 0.949 ± 0.051 | 1.43 ± 0.084 | 1.58 ± 0.13 | 0.997 (active)
Cc1cc(C(=O)O)n[nH]1 | 1.01 ± 0.077 | 0.891 ± 0.15 | 1.03 ± 0.12 | 1.06 ± 0.038 | 1.24 ± 0.14 | 1.34 ± 0.2 | 1.02 (active)
CCn1nc(C)c(S(=O)(=O)N2CC3CC2CS3)c1C (stereo not drawn) | 0.892 ± 0.039 | 0.936 ± 0.075 | 0.959 ± 0.051 | 1.04 ± 0.055 | 1.17 ± 0.23 | 1.29 ± 0.41 | 0.988 (active)
CN1CCC(=C2c3ccccc3C=Cc3ccccc32)CC1 [Prestw-103] | 0.516 ± 0.038 | 0.833 ± 0.056 | 1.01 ± 0.053 | 0.72 ± 0.067 | 0.905 ± 0.1 | 0.915 ± 0.12 | 0.293 (inactive)
Cn1cc(CC(=O)NC2CCN(c3cc(C(F)(F)F)ncn3)CC2)c2ccccc21 | 1.45 ± 0.082 | 1.24 ± 0.1 | 1.13 ± 0.23 | 0.77 ± 0.039 | 1.24 ± 0.075 | 1.39 ± 0.1 | 0.929 (active)
CCC(=O)c1ccc(N2CCCCCC2)c(F)c1 | 0.864 ± 0.067 | 0.96 ± 0.074 | 1.14 ± 0.16 | 1 ± 0.048 | 1.61 ± 0.1 | 2.1 ± 0.18 | 0.982 (active)
O=C(COc1ccc2ccccc2c1)NCC#CCN1CCCCC1 | 0.854 ± 0.036 | 0.981 ± 0.078 | 1.07 ± 0.064 | 1 ± 0.048 | 1.27 ± 0.29 | 1.48 ± 0.49 | 0.956 (active)
C=CCN1C(=O)C(=C2SC(=S)N(C)C2=O)c2ccccc21 | 0.76 ± 0.072 | 0.833 ± 0.085 | 1.03 ± 0.12 | 0.971 ± 0.05 | 1.33 ± 0.078 | 1.42 ± 0.15 | 0.997 (active)
NC(=O)c1ncn(C2OC(CO)C(O)C2O)n1 (stereo not drawn) | 1.17 ± 0.089 | 1.16 ± 0.058 | 1.04 ± 0.03 | 1.02 ± 0.075 | 0.951 ± 0.11 | 0.922 ± 0.072 | 0.999 (active)
CC1CC(OC(=O)C(O)c2ccccc2)CC(C)(C)C1 (stereo not drawn) | 0.872 ± 0.037 | 1.02 ± 0.11 | 1.11 ± 0.18 | 1 ± 0.051 | 1.25 ± 0.25 | 1.48 ± 0.5 | 1.01 (active)
C=CC(=O)Nc1cccc(Nc2nc(Nc3ccc(N4CCN(C(C)=O)CC4)cc3OC)ncc2C(F)(F)F)c1 | 0.634 ± 0.16 | 0.662 ± 0.035 | 0.977 ± 0.086 | 0.0805 ± 0.0073 | 0.438 ± 0.14 | 0.406 ± 0.04 | 0.926 (active)
Brc1ccc(C(Cc2ccccc2)Nc2ccccn2)cc1 (stereo not drawn) | 0.255 ± 0.014 | 1.07 ± 0.071 | 0.929 ± 0.084 | 1.27 ± 0.042 | 1.75 ± 0.12 | 1.28 ± 0.12 | 0.959 (active)
Brc1ccc(-c2nc(-c3ccccc3)cc(N3CCOCC3)n2)cc1 | 1.05 ± 0.089 | 1.01 ± 0.066 | 1.01 ± 0.039 | 0.961 ± 0.097 | 1.11 ± 0.1 | 1.09 ± 0.16 | 1 (active)
COC(=O)C1=C(C)N(Cc2ccccc2)C(=O)C1=Cc1ccc(C)cc1 | 0.59 ± 0.048 | 0.655 ± 0.05 | 0.749 ± 0.069 | 0.4 ± 0.02 | 1.08 ± 0.068 | 0.948 ± 0.092 | 0.998 (active)
NC(=O)NO | 1.31 ± 0.18 | 1.21 ± 0.29 | 0.96 ± 0.057 | 0.905 ± 0.028 | 1.44 ± 0.26 | 1.09 ± 0.084 | 1 (active)
Cc1nc[nH]c1CN1CCc2c(c3ccccc3n2C)C1=O.Cl | 1.13 ± 0.28 | 1.08 ± 0.12 | 0.903 ± 0.08 | 0.903 ± 0.041 | 1.31 ± 0.2 | 1.12 ± 0.11 | 1 (active)
C#Cc1cccc(Nc2ncnc3cc4c(cc23)OCCOCCOCCO4)c1 | 0.937 ± 0.043 | 1 ± 0.11 | 1.11 ± 0.093 | 1.02 ± 0.05 | 1.2 ± 0.17 | 1.39 ± 0.36 | 1.02 (active)
O=C1SC(=Cc2ccc([N+](=O)[O-])cc2)C(=O)N1Cc1ccccc1 | 0.98 ± 0.064 | 1.04 ± 0.069 | 0.951 ± 0.071 | 0.989 ± 0.042 | 1.5 ± 0.28 | 1.23 ± 0.12 | 1 (active)
COc1cccc(S(=O)(=O)N2CCCC(c3nnc(C(F)(F)F)o3)C2)c1 (stereo not drawn) | 0.892 ± 0.039 | 1.08 ± 0.09 | 1.03 ± 0.06 | 0.885 ± 0.041 | 1.11 ± 0.27 | 1.3 ± 0.36 | 1.02 (active)
Br.COc1ccc(C2=NN(c3nc(-c4ccc(OC)c(F)c4)cs3)C(c3ccc(OC)cc3)C2)cc1 (stereo not drawn) | 0.964 ± 0.068 | 0.997 ± 0.11 | 0.914 ± 0.1 | 0.805 ± 0.071 | 1.22 ± 0.08 | 1.05 ± 0.39 | 1.01 (active)
CCOc1ccc(C(CN)N2CCOCC2)cc1 (stereo not drawn) | 1.07 ± 0.048 | 0.934 ± 0.079 | 1.08 ± 0.075 | 0.943 ± 0.046 | 1.33 ± 0.28 | 1.29 ± 0.44 | 0.941 (active)
CCn1nnc2c(NCCc3c[nH]c4ccccc34)ncnc21 | 0.961 ± 0.042 | 1.09 ± 0.1 | 1.09 ± 0.058 | 0.768 ± 0.043 | 1.05 ± 0.15 | 1.11 ± 0.32 | 0.958 (active)
c1ccc(Nc2nc(Nc3ccccc3)nc(N3CCCCC3)n2)cc1 | 0.605 ± 0.04 | 1.01 ± 0.062 | 0.977 ± 0.064 | 1.05 ± 0.053 | 1.53 ± 0.15 | 1.22 ± 0.2 | 0.995 (active)
